Compound activity from PubChem.
EWS-Fli inh: inhibitors of EWS/Fli oncoprotein transcriptional activity; hit rate 0.67% among 350,000; A673 NR0B1-luciferase reporter, viability-normalised; AID 651661; inhibition, % at 12.6 µM;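 active means mean inhibition of at least 50% after viability correction, with every replicate also passing that limit; inconclusive means mean reaches 50% but only one of two replicates passes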;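 further: firefly luciferase signal divided by Alamar Blue viability fluorescence both relative to DMSO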
PGC1a acetyl inh: modulators of PGC1a acetylation; U2OS PGC1a acetylation, AlphaScreen anti-acetyl-lysine; with virally co-expressed GCN5 acetyltransferase; inhibition, % at 15.6 µM; hit rate 0.17% among 350,000; AID 651687;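 active means every replicate shows inhibition of at least 40%; inconclusive means mean inhibition at least 40% but some replicate below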;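 further: 0% = neutral control wells and 100% = positive control wells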
PAX8 reporter: PAX8 transcriptional activity inhibition. RMG-I TPO-luciferase reporter, SteadyGlo, 24 h. hit rate 1.2% among 360,000. inhibition, % at 12.6 µM;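 active means mean replicate inhibition at least 60% with every replicate also reaching 60%; inconclusive means only one of the two criteria is met; inactive means mean below 60% and not all replicates reaching 60%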;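 further: luciferase light reporting Pax8 driven TPO promoter activity; plate controls were median of neutral control wells for no effect and mitoxantrone controls for full effect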
Env fusion inh: blocks HIV Env-driven cell-cell fusion | HeLa-JRFL Env/CEM21 cell fusion, luciferase | inhibition, % at 12.3 µM | hit rate 1.1% among 360,000 | AID 651610;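 active means mean replicate inhibition score of at least 50 and every replicate individually at or above 50; inconclusive means only one of the two criteria met; inactive means mean below 50 and not all replicates reaching 50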;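 further: 0% = plate neutral controls and 100% = maraviroc near 300 nM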
INS-1E GSIS act: primary screen for activators of insulin secretion dependent on glucose, INS-1E cells, GLuc reporter luminescence; INS-1E GLuc reporter insulin secretion, 2-3 h; hit rate 0.61% among 370,000; activation, % at 16.6 µM;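 active means lowest replicate activation of at least 40%, so every replicate reaches that level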;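 further: 0% = median of neutral control wells and 100% = median of IBMX positive control wells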
F508del corr: CFTR F508del correction in bronchial cells. hit rate 0.36% among 350,000. AID 720511. CFBE cells, YFP halide quenching; stimulated with forskolin plus potentiator P3; % fluorescence drop versus neutral controls. activity (quench increase), % at 7.58 µM;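 active means mean added fluorescence quench of at least 8% versus neutral control, with both replicates also reaching 8%; inconclusive means only one of the mean or replicate conditions met; inactive means mean below 8% and not both replicates reaching 8%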;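 further: cells transiently co-express mutant CFTR-F508del with the halide-sensitive YFP; corrector assay measuring rescue of mutant channel to the surface after 24 h compound exposure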
* hit, by the source's call; [ ] = dose if it differs, or a comment. Only some compounds are listed: those with a hit (about 2.7% of all), similar ones and a draw of the others.

Results for C/C=C/c1ccc([C@@H]2[C@H](CO)N(C(C)=O)C23CN(C(=O)c2cnccn2)C3)cc1 ?
EWS-Fli inh: 6; PGC1a acetyl inh: 1; INS-1E GSIS act: 7; F508del corr: -1

How did COc1ccc(C(=O)C(CN2CCCC2)c2ccccc2)cc1 (stereo not given) do in these assays?
PGC1a acetyl inh: -167; Env fusion inh: -41

How did COc1ccccc1NC(=O)N1C[C@@H]2[C@H](c3ccccc31)[C@@H](CO)N2C(=O)C1CC1 do in these assays?
EWS-Fli inh: 3; PGC1a acetyl inh: 3; PAX8 reporter: -2; INS-1E GSIS act: 6; F508del corr: 7

What do the screens show for `COc1ccccc1-c1ccc([C@H]2[C@@H](CO)N3CCCCN(Cc4ccncc4)C[C@H]23)cc1`?
EWS-Fli inh: 15; PGC1a acetyl inh: -8; PAX8 reporter: -8; INS-1E GSIS act: 15; F508del corr: 1

Results for Cc1nc(SCC(=O)Nc2c(C)nn(C)c2C)c2cnn(-c3ccccc3)c2n1 ?
PGC1a acetyl inh: 7; Env fusion inh: 64*

Results for Cc1ccc(S(=O)(=O)N[C@H]2C=C[C@@H](CC(=O)NCc3ccncn3)O[C@H]2CO)cc1 ?
EWS-Fli inh: -1; PGC1a acetyl inh: -3; PAX8 reporter: -7; Env fusion inh: -37[16.7 µM]; INS-1E GSIS act: -3; F508del corr: -2

How did C[C@H]1CN([C@@H](C)CO)C(=O)Cc2cc(NC(=O)Nc3ccc4c(c3)OCO4)ccc2O[C@@H]1CN(C)CC1CC1 do in these assays?
EWS-Fli inh: -10; PAX8 reporter: -13; Env fusion inh: 14[16.7 µM]; INS-1E GSIS act: -8; F508del corr: 3

What do the screens show for `CN1CCN(C(=O)C[C@H]2C=C[C@@H](NC(=O)c3ccc4c(c3)OCO4)[C@@H](CO)O2)CC1`?
INS-1E GSIS act: -13; F508del corr: -1

How did COc1cc(C2C(C#N)=C(N)Oc3cc4c(cc32)OCO4)cc(OC)c1OC (stereo not given) do in these assays?
EWS-Fli inh: 62*; PAX8 reporter: 96*; Env fusion inh: -65; INS-1E GSIS act: -3; F508del corr: -6

What do the screens show for `Cc1ccc(C)c(-c2cc(C(=O)Nc3cccnc3)c3ccccc3n2)c1`?
EWS-Fli inh: 10; PAX8 reporter: 5; INS-1E GSIS act: 3; F508del corr: 3

How did COc1cccc(NC(=O)CNC(=O)c2ccccc2)c1 do in these assays?
PGC1a acetyl inh: -9; INS-1E GSIS act: 15

What do the screens show for `O=C(N[C@@H]1CC[C@@H](CCNS(=O)(=O)c2ccccc2)O[C@@H]1CO)c1cccc(F)c1`?
EWS-Fli inh: -2; PGC1a acetyl inh: 2; PAX8 reporter: 1; Env fusion inh: -12[16.7 µM]; INS-1E GSIS act: -9; F508del corr: 0

How did COc1ccc(NC(=O)c2c3c(nc4ccccc24)CCN(Cc2ccccc2)C3)c(OC)c1 do in these assays?
EWS-Fli inh: 15; PGC1a acetyl inh: -10; PAX8 reporter: 1; Env fusion inh: 2; INS-1E GSIS act: 11; F508del corr: -2

Results for C=C1C(=O)O[C@H]2C[C@H]1[C@@H](OC(C)=O)C/C(C)=C/CC/C(C)=C\CC[C@]2(C)O ?
EWS-Fli inh: 56*; PGC1a acetyl inh: -35; PAX8 reporter: 111*; Env fusion inh: 81*; F508del corr: -3

How did CC(C)NC(=O)CCCn1cc([N+](=O)[O-])cn1 do in these assays?
EWS-Fli inh: 8; PGC1a acetyl inh: -2; PAX8 reporter: 2; Env fusion inh: -20; INS-1E GSIS act: 4; F508del corr: -1

What do the screens show for `COCC(=O)Nc1ccc2c(c1)[C@H]1C[C@H](CC(=O)NCc3ccc(Cl)cc3)O[C@H](CO)[C@H]1O2`?
EWS-Fli inh: -7; PGC1a acetyl inh: 9; PAX8 reporter: 8; Env fusion inh: 8[16.7 µM]; INS-1E GSIS act: 6; F508del corr: 0

What do the screens show for `COc1ccc(C)cc1Nc1n[n+](-c2ccccc2)c(-c2c(OC)ccc3ccccc23)s1`?
EWS-Fli inh: 37; PAX8 reporter: 84*; Env fusion inh: 46; INS-1E GSIS act: -45; F508del corr: 2

What do the screens show for `CCc1ccc(/C=C2\SC(=S)N(CCCC(=O)N(CCO)c3ccccc3)C2=O)cc1`?
EWS-Fli inh: 54*; PGC1a acetyl inh: 21; PAX8 reporter: 94*; Env fusion inh: 43; INS-1E GSIS act: 39; F508del corr: -1

Results for C[C@@H]1CN([C@H](C)CO)S(=O)(=O)c2ccc(Br)cc2O[C@@H]1CN(C)C(=O)CN(C)C ?
EWS-Fli inh: -6; PGC1a acetyl inh: -1; Env fusion inh: -7[16.7 µM]; INS-1E GSIS act: 23; F508del corr: -1

How did COc1cccc(/C=N/Nc2ccc([N+](=O)[O-])cn2)c1O do in these assays?
EWS-Fli inh: -27; PGC1a acetyl inh: 29; PAX8 reporter: 91*; Env fusion inh: 34; INS-1E GSIS act: 8

How did COc1ccccc1C#Cc1ccc2c(c1)O[C@H](CN(C)Cc1cccnc1)[C@H](C)CN([C@@H](C)CO)S2(=O)=O do in these assays?
EWS-Fli inh: 12; PGC1a acetyl inh: 8; PAX8 reporter: 87*; INS-1E GSIS act: 6; F508del corr: 8.2*

Results for CCN(CC)S(=O)(=O)c1ccc(OC)c(NC(=O)c2cc([N+](=O)[O-])ccc2N2CCOCC2)c1 ?
EWS-Fli inh: 8; PGC1a acetyl inh: -5; PAX8 reporter: -3; Env fusion inh: 67*; F508del corr: 4

Results for C[C@@H]1CN([C@H](C)CO)C(=O)Cc2cc(NC(=O)Cc3ccccc3)ccc2O[C@@H]1CN(C)Cc1ccc(C(F)(F)F)cc1 ?
PGC1a acetyl inh: -8; PAX8 reporter: 86*; Env fusion inh: 16[16.7 µM]; INS-1E GSIS act: -33; F508del corr: 0

How did C[C@H]1CCCCO[C@H](CN(C)C(=O)Nc2ccc(C(F)(F)F)cc2)[C@@H](C)CN([C@@H](C)CO)C(=O)c2cc(NC(=O)c3ccncc3)ccc2O1 do in these assays?
EWS-Fli inh: 11; PGC1a acetyl inh: 9; PAX8 reporter: 93*; Env fusion inh: 56*[16.7 µM]; INS-1E GSIS act: -26; F508del corr: -2

What do the screens show for `Cc1cc(Br)ccc1Nc1nc(N)nc(N)c1N=O`?
EWS-Fli inh: -11; PGC1a acetyl inh: -3; Env fusion inh: 56*; F508del corr: -1

Results for C[C@@H]1CN([C@@H](C)CO)C(=O)Cc2cc(NC(=O)Nc3ccc(F)cc3)ccc2O[C@H]1CN(C)Cc1ccc2c(c1)OCO2 ?
EWS-Fli inh: 11; PGC1a acetyl inh: -8; PAX8 reporter: 68*; INS-1E GSIS act: -2; F508del corr: 0
